# Results as given in PubChem BioAssay (NCATS).
# Where “and” joins values, the source holds several entries; their conditions need not be identical. Identical values can stand only once. Inconclusive results are not listed. A call without a number means that no potency is given here. Calls of active or inactive are those of the source. Unless noted, the call rests on the fitted dose curve; in most records, active means well fitted curve in the direction sought with a large enough effect; inconclusive means small, poorly fitted or top-dose-only effect, or another doubt; inactive means no such curve, though single readings can be large; an effect the other way counts as inactive or inconclusive.
# Legend:
# [1] = qHTS assay for measurement of the activity of small molecule inhibitors on Zika virus induced Caspase-3 activity in human astrocytoma cells (AID 1224859); further: potency means the concentration at half of the fitted maximal effect
# Outline: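 Luminescent caspase-3/7 read-out (30 min reagent, room temperature) in human SNB-19 cells infected 6 h with ZIKV (2 FFU/cell) after 1 h compound pre-incubation; Data were normalised to uninfected and infected wells.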
# [2] = qHTS assay to identify small molecule inhibitors of chordoma cells - UCH-1 (AID 1259355); further: nearly all actives have a fitted effect of over 55% in size; further: potency means the concentration at half of the fitted maximal effect
# Outline: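 800 cells/well, overnight attach; compounds pinned at 15 concs, then auranofin/camptothecin/doxorubicin/rubitecan/topotecan combo added; 48hr 37 C, 5% CO2; CellTiter-Glo, 30min RT, luminescence.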
# [3] = qHTS assay to identify small molecule inhibitors of chordoma cells - UCH-2 (AID 1259356); further: potency means the concentration at half of the fitted maximal effect
# [4] = P-glycoprotein substrates identified in KB-8-5-11 adenocarcinoma cell line, qHTS therapeutic library screen (AID 1346987); further: nearly all actives have a fitted effect of over 65% in size; further: potency means the concentration at half of the fitted maximal effect
# Outline: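 Compounds are pinned in dose-response onto KB-8-5-11 cells (500 cells/well, colchicine-free medium) and left 72 h at 37 degree C. CellTiter-Glo luminescence then yields AC50 values.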
# [5] = qHTS profiling for inhibitors of Plasmodium falciparum (3D7) proliferation (AID 743322);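 further: infected erythrocytes exposed to compound for 72 h before lysis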; settings: P. falciparum 3D7 proliferation; at 28.7 µM (top of the series) unless noted
# Outline: (§1)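 Parasite DNA was quantified by SYBR Green I fluorescence (ex 485, em 535 nm) after overnight lysis in saponin/Triton buffer at room temperature. Cultures at 0.3% parasitemia and 2.5% hematocrit were first exposed to compound for 72 h at 37 C; signals were normalised to artemisinin (0.29 uM) and vehicle wells.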
# [6] = qHTS profiling for inhibitors of Plasmodium falciparum (DD2) proliferation (AID 743323; call rule not given here); settings: lower = more inhibition; at 28.7 µM (top of the series) unless noted
# Outline: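 Parasite DNA quantified by SYBR Green fluorescence (ex 485, em 535 nm) after saponin/Triton lysis and overnight dark incubation. Cultures: 0.3% parasitemia, 2.5% hematocrit, 72 h, 37 C; data scaled between DMSO and 0.29 uM artemisinin.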
# [7] = qHTS profiling for inhibitors of Plasmodium falciparum (HB3) proliferation (AID 743324); settings: Plasmodium falciparum HB3 blood-stage proliferation; at 28.7 µM (top of the series) unless noted
# Outline: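 SYBR Green fluorescence (485 ex/535 em) of lysed cultures, incubated overnight at room temperature in the dark, quantifies parasite DNA. Infected erythrocytes at 0.3% parasitemia and 2.5% hematocrit were exposed 72 h; values normalized to DMSO and 0.29 uM artemisinin controls.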
# [8] = qHTS profiling of the MIPE4 collection as inhibitors of Plasmodium falciparum (3D7) proliferation (AID 743344; call rule not given here); settings: P. falciparum 3D7 in erythrocytes, SYBR Green DNA fluorescence, 72 h; at 28.5 µM (top of the series)
# Outline: as §1
# [9] = qHTS profiling of the MIPE4 collection as inhibitors of Plasmodium falciparum (DD2) proliferation (AID 743345; call rule not given here); settings: P. falciparum Dd2 in erythrocytes, SYBR Green DNA, 72 h; at 28.5 µM (top of the series)
# Outline: as §1
# [10] = qHTS profiling of the MIPE4 collection as inhibitors of Plasmodium falciparum (DD2) proliferation (Rep 2) (AID 743346; call rule not given here); settings: P. falciparum Dd2 in erythrocytes, SYBR Green DNA, 72 h; at 28.5 µM (top of the series)
# Outline: as §1
# [11] = qHTS profiling of the MIPE4 collection as inhibitors of Plasmodium falciparum (HB3) proliferation (AID 743347; call rule not given here); settings: P. falciparum HB3 in erythrocytes, SYBR Green DNA, 72 h; at 28.5 µM (top of the series)
# Outline: as §1
# [12] = qHTS assay for cell viability of HEK293 cells (AID 743288); settings: ATP luminescence (CellTiter-Glo), 18 h; max response: stronger effect = lower value; further: nearly all actives have a fitted effect of over 50% in size
# Outline: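 Quantitative high-throughput screen: compounds were pinned onto parental HEK293 cells (2,000 per well) after a minimum 5 h settling at 37 C, incubated 18 h at 37 C, and intracellular ATP measured by luciferase luminescence.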
# [13] = qHTS assay for cell viability of the p53RE-bla HCT-116 cell line (AID 743292); further: nearly all actives have a fitted effect of over 55% in size
# Outline: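 Viability of compound-treated p53RE-bla HCT-116 cells is taken from ATP-dependent luciferase luminescence. Treatment lasts 16 h at 37 C after a 5 h settling period; detection follows 30 min at room temperature.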
# [14] = P-glycoprotein substrates identified in KB-3-1 adenocarcinoma cell line, qHTS therapeutic library screen (AID 1346986); further: nearly all actives have a fitted effect of over 60% in size
# Outline: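 Viability read by CellTiter-Glo after 72 h compound exposure in dose-response of KB-3-1 and KB-8-5-11 (P-gp-high) cells. Hits needed AC50 < 10 uM, >50% maximum response and curve class -1.1 to -2.4. Cherry-picks retested ± tariquidar, including pcDNA/MDR-19 HEK-293 pair.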
smiles,measurement,setting,value
Cc1c(Nc2ncccc2C(=O)O)cccc1C(F)(F)F,Potency,[1],inactive
same,Potency,[2],inactive
same,Potency,[3],inactive
same,Potency,[4],inactive
COc1cc(NC(C)CCCN)c2ncccc2c1 (centres undefined),remaining parasite growth % (stronger effect = lower value),[5],4.3% [at 9.63 µM]
same,"activity, percent of control",[6],2.77% [at 9.63 µM]
same,"remaining proliferation (% of control), lower = more inhibition",[7],6.48% [at 9.63 µM]
same,"parasite growth, % of DMSO control",[8],7.16%
same,"parasite growth remaining, % of DMSO control (lower = more inhibition)",[9],8.84%
same,"parasite growth, % of control (lower = inhibition)",[10],15.5%
same,"growth, % of control",[11],8.75%
same,Potency,[1],inactive
same,Potency,[2],inactive
same,Potency,[3],inactive
same,Potency,[4],inactive
Cc1[nH]cnc1CN1CCc2c(c3ccccc3n2C)C1=O,Potency,[1],inactive
same,Potency,[2],inactive
same,Potency,[3],inactive
Cc1cc(O)c2ccccc2c1O,Potency,[1],inactive
same,Potency,[2],inactive
same,Potency,[3],inactive
COc1cccc2c1C(=O)c1c(O)c3c(c(O)c1C2=O)C[C@@](O)(C(=O)CO)C[C@@H]3O[C@H]1C[C@H](N)[C@H](O[C@@H]2CCCCO2)[C@H](C)O1,Potency,[1],inactive
same,Potency,[2],3.98 µM (active)
same,Potency,[3],18.3 µM (active)
same,Potency,[4],inactive
O=C(/C=C/c1ccccc1)NCCO,Potency,[1],inactive
same,Potency,[2],inactive
same,Potency,[3],inactive
same,Potency,[4],inactive
CCCCCCCCCCCC(=O)[O][Sn]([CH2]CCC)([CH2]CCC)[O]C(=O)CCCCCCCCCCC,Potency,[1],inactive
same,Potency,[3],inactive
same,Potency,[4],inactive
N=c1ccn2c(n1)O[C@H]1[C@H](O)[C@@H](CO)O[C@H]12,Potency,[1],inactive
same,Potency,[2],inactive
same,Potency,[3],inactive
same,Potency,[4],inactive
O=C(O)c1cc(O)c(O)c(O)c1,max response,[12],-7.89% (inactive)
same,Potency,[13],inactive
same,Potency,[1],inactive
same,Potency,[2],inactive
same,Potency,[3],inactive
same,Potency,[4],inactive
CN(C)CCn1nnnc1SCC1=C(C(=O)O)N2C(=O)[C@@H](NC(=O)Cc3csc(N)n3)[C@H]2SC1,Potency,[1],inactive
same,Potency,[2],inactive
same,Potency,[3],inactive
same,Potency,[4],inactive
CC(C(=O)O)c1ccc(C(=O)c2ccccc2)s1 (centres undefined),Potency,[1],14.1 µM (active)
same,Potency,[2],inactive
same,Potency,[3],inactive
same,Potency,[4],inactive
CN(C)[C@@H]1C(=O)C(C(=O)NCN2CCCC2)=C(O)[C@@]2(O)C(=O)C3=C(O)c4c(O)cccc4[C@@](C)(O)C3C[C@@H]12 (some centres undefined),Potency,[1],inactive
same,Potency,[2],inactive
same,Potency,[3],inactive
same,Potency,[4],inactive
Cc1nc2ccccc2n1Cc1ccc(Cl)cc1,Potency,[1],inactive
same,Potency,[2],inactive
same,Potency,[3],inactive
same,Potency,[4],4.11 µM (active)
COc1ccc(/C=C/C(=O)Nc2ccccc2C(=O)O)cc1OC,Potency,[1],7.08 µM (active)
same,Potency,[2],inactive
same,Potency,[3],inactive
same,Potency,[4],inactive
c1ccc2sc(SN3CCOCC3)nc2c1,Potency,[1],inactive
same,Potency,[2],inactive
same,Potency,[3],inactive
same,Potency,[4],inactive
O=C1CN(/N=C/c2ccc([N+](=O)[O-])o2)C(=O)N1,Potency,[13],inactive
same,Potency,[1],inactive
same,Potency,[2],inactive
same,Potency,[3],inactive
Nc1c(CC(=O)O)cccc1C(=O)c1ccc(Br)cc1,Potency,[1],inactive
same,Potency,[2],inactive
same,Potency,[3],inactive
same,Potency,[4],inactive
CC(N)C(=O)OC(C)(C)Cc1ccc(Cl)cc1 (centres undefined),Potency,[1],inactive
same,Potency,[2],inactive
same,Potency,[3],inactive
same,Potency,[4],inactive
CCCC(=O)OC[C@@H](OC(=O)CCC)[C@@H](OC(=O)CCC)[C@H](Cn1c2nc(=O)[nH]c(=O)c-2nc2cc(C)c(C)cc21)OC(=O)CCC,Potency,[1],inactive
same,Potency,[2],inactive
same,Potency,[3],inactive
CCCCCCCCCCCCCCCC(=O)OC(C)C,max response,[12],-7.13% (inactive)
same,Potency,[13],inactive
same,Potency,[1],inactive
same,Potency,[2],inactive
same,Potency,[3],inactive
same,Potency,[4],inactive
Nc1cc(-c2ccncc2)c[nH]c1=O,max response,[12],-3.39% (inactive)
same,Potency,[13],inactive
same,Potency,[1],inactive
same,Potency,[2],inactive
same,Potency,[3],inactive
CCCCC1C(=O)N(c2ccccc2)N(c2ccc(O)cc2)C1=O (centres undefined),Potency,[1],inactive
same,Potency,[2],inactive
same,Potency,[3],inactive
COc1ccc(-c2cc(=S)ss2)cc1,Potency,[2],inactive
same,Potency,[3],inactive
CC1(C)[C@@H](O[C@H]2O[C@H](C(=O)O)[C@@H](O)[C@H](O)[C@H]2O[C@@H]2O[C@H](C(=O)O)[C@@H](O)[C@H](O)[C@H]2O)CC[C@]2(C)[C@H]3C(=O)C=C4[C@@H]5C[C@@](C)(C(=O)O)CC[C@]5(C)CC[C@@]4(C)[C@]3(C)CC[C@@H]12,Potency,[2],inactive
same,Potency,[3],inactive
same,Potency,[14],inactive
same,Potency,[4],inactive
CC(C)NCC(O)COc1cccc2ccccc12 (centres undefined),max response,[12],1.78% (inactive) and -12.1% (inactive)
same,Potency,[13],inactive
same,Potency,[1],inactive
N#C/C(=C\c1ccc(O)c(O)c1)C(=O)NCCCc1ccccc1,Potency,[1],inactive
same,Potency,[14],inactive
same,Potency,[4],inactive
N#C/C(=C\c1ccc(O)c(O)c1)C(=O)NCc1ccccc1,Potency,[1],inactive
same,Potency,[14],inactive
CN(C)c1ccc(N=NS(=O)(=O)O)cc1,max response,[12],-6.45% (inactive) and -13.1% (inactive)
same,Potency,[13],inactive
same,Potency,[1],inactive
same,Potency,[4],inactive
CN1CCC[C@H]1c1cccnc1,max response,[12],-10.2% (inactive) and -14.6% (inactive)
same,Potency,[13],inactive
same,Potency,[1],inactive
CC(=O)c1ccc(OCC(=O)N2CCCCC2)cc1,Potency,[1],inactive
same,Potency,[14],inactive
same,Potency,[4],inactive
CCOc1ccc2nc(S(N)(=O)=O)sc2c1,Potency,[1],inactive
same,Potency,[3],inactive
same,Potency,[4],inactive
C=C[C@@H]1CN2CC[C@@H]1C[C@H]2[C@H](O)c1ccnc2ccc(OC)cc12,remaining parasite growth % (stronger effect = lower value),[5],0.99%
same,"activity, percent of control",[6],1.73%
same,"remaining proliferation (% of control), lower = more inhibition",[7],1.02%
same,"parasite growth, % of DMSO control",[8],6.67%
same,"parasite growth remaining, % of DMSO control (lower = more inhibition)",[9],9.34%
same,"parasite growth, % of control (lower = inhibition)",[10],20.6%
same,"growth, % of control",[11],5.53%
same,Potency,[1],inactive
C[N+](C)(CCCCCC[N+](C)(C)CCCN1C(=O)c2cccc3cccc(c23)C1=O)CCCN1C(=O)c2cccc3cccc(c23)C1=O,"parasite growth, % of DMSO control",[8],5.01%
same,"parasite growth remaining, % of DMSO control (lower = more inhibition)",[9],5.17%
same,"parasite growth, % of control (lower = inhibition)",[10],6.76%
same,"growth, % of control",[11],4.26%
same,Potency,[1],inactive
COC(=O)[C@H]1[C@H]2C[C@@H]3c4[nH]c5cc(OC)ccc5c4CCN3C[C@H]2C[C@@H](OC(=O)/C=C/c2cc(OC)c(OC)c(OC)c2)[C@@H]1OC,Potency,[2],inactive
same,Potency,[3],inactive
same,Potency,[14],inactive
same,Potency,[4],inactive
